Screening data from PubChem BioAssay.
Most compounds without a hit are left out; they make up all but 1.2% or so of the library.
RGS16-Gao: regulators of human RGS16-Galphao interaction. O15492+P09471. bead-based flow cytometry RGS16-Galphao binding, fluorescence; actives lie on both sides. binding response (% of control), % at 10 µM. hit rate 0.38% among 220,000. AID 1441;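 also: Galphao activated by GDP with aluminum fluoride before binding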
Target sequence (O15492 whole entry, looked up): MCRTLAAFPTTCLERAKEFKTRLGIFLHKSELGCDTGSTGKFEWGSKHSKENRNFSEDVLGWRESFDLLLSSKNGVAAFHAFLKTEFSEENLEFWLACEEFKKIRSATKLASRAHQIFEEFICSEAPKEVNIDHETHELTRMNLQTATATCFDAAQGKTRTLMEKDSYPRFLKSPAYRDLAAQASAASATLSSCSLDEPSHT
Target sequence (P09471 whole entry, looked up): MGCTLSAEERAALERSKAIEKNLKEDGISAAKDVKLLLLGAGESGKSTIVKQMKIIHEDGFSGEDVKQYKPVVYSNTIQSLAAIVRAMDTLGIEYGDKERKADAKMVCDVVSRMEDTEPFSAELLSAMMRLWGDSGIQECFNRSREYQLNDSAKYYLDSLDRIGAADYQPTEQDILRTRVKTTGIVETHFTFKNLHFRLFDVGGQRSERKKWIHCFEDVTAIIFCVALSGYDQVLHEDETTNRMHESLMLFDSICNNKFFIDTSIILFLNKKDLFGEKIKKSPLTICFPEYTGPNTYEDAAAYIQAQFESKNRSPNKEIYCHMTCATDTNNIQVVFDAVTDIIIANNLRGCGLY
GSH fluor: GSH bead compound fluorescence profile; GSH beads flow cytometry, compound fluorescence 488/530 nm; active compounds read high; fluorescence (KMESF) at 10 µM; hit rate 0.25% among 190,000; in the data active = fluorescence above about 89;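 also: glutathione beads carrying GST-tagged Bcl family fusion proteins plus one bare bead set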
RGS4-Gao reg: modulates binding of RGS4 to human Galphao | P09471 | Multiplexed bead flow cytometry; actives lie on both sides | binding response (% of control), % at 10 µM | hit rate 0.33% among 220,000 | AID 1415; in the data active = binding response below about 49% or above about 150%; inactive = in between;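 also: fluorescent Galphao activated with aluminum fluoride binding bead-coupled RGS4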
Target sequence (P09471 whole entry, looked up): as above
RGS8-Gao: regulators of human RGS8-Galphao interaction | P09471 | multiplexed bead flow cytometry, RGS8-Galphao binding; actives lie on both sides | response (percent of control binding), % at 10 µM | hit rate 0.34% among 220,000 | AID 1423; in the data active = response below about 60% or above about 140%; inactive = in between;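 also: Galphao activated as the GDP aluminium fluoride complex binding bead-coupled RGS8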
RGS7-Gao reg: modulates binding of RGS7 to human Galphao; Multiplexed bead flow cytometry; actives lie on both sides; hit rate 0.35% among 220,000; binding response (% of control), % at 10 µM; AID 1439; P09471; in the data active = binding response below about 49% or above about 150%; inconclusive = no clear call, values can overlap the other calls; inactive = in between;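 also: fluorescent Galphao held in activated GDP-AlF4 state binding bead-coupled RGS7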
Avidin fluor: avidin bead compound fluorescence profile; hit rate 0.38% among 220,000; fluorescence (KMESF) at 10 µM; Avidin beads, compound fluorescence 488/530 nm, flow cytometry; active compounds read high; AID 1775; in the data active = fluorescence above about 47
RGS4-Gao HTS: modulates binding between human RGS4 and Galphao; shares compounds with RGS16-Gao; multiplexed bead flow cytometry, RGS–Galpha-o binding; RGS4–Galpha-o binding response, % at 10 µM; hit rate 99% among 1,600;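 also: fluorescently labeled Galpha-o bound to GDP with aluminium fluoride binding biotinylated RGS beads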
Biotin-avidin: counter-screen: compounds disrupting biotin binding to avidin beads; AID 1783; inhibition, % at 10 µM; 1,700 tested, under 10 active; shares compounds with RGS16-Gao; streptavidin beads, fluorescein-biotin binding, flow cytometry;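 active = inhibition above 50%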;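 also: median green fluorescence of gated singlet beads compared with DMSO control wells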
RGS8-Gao confirm: confirmation of regulators of human RGS8-Galphao interaction | bead-based flow cytometry RGS8-Galphao binding, fluorescence; actives lie on both sides | binding response (% of control), % at 10 µM | hit rate 3% among 1,700 | shares compounds with RGS16-Gao; in the data active = binding response below about 72% or above about 130%; inactive = in between;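 also: Galphao activated as GDP AlF4 complex before binding bead RGS8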
RGS7-Gao single: confirmation of regulators of human RGS7-Galphao interaction; AID 1837; shares compounds with RGS16-Gao; response (percent of control binding), % at 10 µM; hit rate 7.8% among 1,700; bead-based flow cytometry RGS7-Galphao binding; actives lie on both sides; in the data active = response below about 75% or above about 130%; inactive = in between;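 also: fluorescent Galphao activated with GDP and aluminum fluoride binding bead-coupled RGS7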
RGS16-Gao single: confirmation of regulators of human RGS16-Galphao interaction. shares compounds with RGS16-Gao. bead-based flow cytometry, RGS16-Galphao binding; actives lie on both sides. hit rate 4% among 1,700. AID 1838. response (% of control binding), % at 10 µM; in the data active = response below about 74% or above about 130%; inactive = in between;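 also: Galphao activated as the GDP aluminium fluoride complex binding bead-coupled RGS16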
RGS4-Gao single: RGS4-Galphao interaction regulation, single point confirmation | shares compounds with RGS16-Gao | RGS4-Galphao binding, multiplexed bead flow cytometry; actives lie on both sides | binding response (% of control), % at 10 µM | hit rate 4% among 1,700; in the data active = binding response below about 74% or above about 130%; inactive = in between
RGS19-Gao single: RGS19-Galphao interaction regulation, single point confirmation; AID 1841; response (percent of control binding), % at 10 µM; shares compounds with RGS16-Gao; hit rate 5% among 1,700; bead-based flow cytometry RGS19-Galphao binding; actives lie on both sides; in the data active = response below about 50% or above about 160%; inactive = in between
Numbers stand for hits; . = inactive; ? = inconclusive; / = not tested or not shown; [ ] = dose if it differs, or a comment. Unless noted, no rule for the calls is given here.

SMILES	RGS16-Gao	GSH fluor	RGS4-Gao reg	RGS8-Gao	RGS7-Gao reg	Avidin fluor	RGS4-Gao HTS	Biotin-avidin	RGS8-Gao confirm	RGS7-Gao single	RGS16-Gao single	RGS4-Gao single	RGS19-Gao single
CCC1(C(=O)OC)NC(c2cccc(F)c2)C2C(=O)N(C)C(=O)C21 (configuration not stated)	.	.	.	.	.	.	/	/	/	/	/	/	/
Cn1ncc([N+](=O)[O-])c1C(=O)Nc1ccc(-c2nc3ccccc3[nH]2)cc1	/	.	/	/	/	/	/	.	.	.	.	.	.
COCCNC(=S)NC(=O)CC12CC3CC(CC(C3)C1)C2	.	.	.	.	.	.	/	/	/	/	/	/	/
COc1cc(O)c(C(CC(=O)N2CCCCC2)c2ccc(N(C)C)cc2)c(OC)c1 (configuration not stated)	.	/	.	.	?	.	/	/	/	/	/	/	/
Cn1nnnc1SCC1=C(C(=O)O)N2C(=O)[C@@H](NC(=O)[C@H](O)c3ccccc3)[C@H]2SC1	/	.	/	/	/	/	/	/	/	/	/	/	/
O=C(OCc1cccc2ccccc12)c1ccc2c(=O)[nH]c(CN3CCOCC3)nc2c1	-114	.	-138	-2.4	-54	.	/	.	.	.	.	.	.
COc1ccc(C(CC(=O)O)NS(=O)(=O)c2ccc(C)cc2)cc1OC (configuration not stated)	12.5	.	20.9	12.4	11.8	.	/	.	.	.	.	.	.
O=C(CCCOc1ccc(Cl)cc1Cl)Nc1ncccn1	.	/	.	.	?	.	/	/	/	/	/	/	/
Cc1ccc(CN2CCN(/N=C/c3ccc(C(=O)O)cc3)CC2)cc1	.	.	.	.	.	.	/	/	/	/	/	/	/
CCN(CC)CCNc1ccc2nnc(CCNS(=O)(=O)c3ccc(C)cc3)n2n1	10.6	.	20.2	14.8	16.4	.	/	.	.	66.6	.	.	.
O=C(c1cc(-c2cccnc2)nc2ccccc12)N1CCCc2ccccc21	12.7	.	.	.	.	.	96.1	.	.	.	.	.	.
Cc1ccc(N=Cc2nc(-c3ccc(C)cc3)oc2O)cc1	.	.	.	.	.	.	/	/	/	/	/	/	/
O=C(NCCOC(=O)c1ccccc1C(=O)OCCNC(=O)c1cccnc1)c1cccnc1	.	.	.	.	.	.	/	/	/	/	/	/	/
CC1=CN2CC(O)CN=C2C=C1 (configuration not stated)	/	.	/	/	/	/	/	.	.	.	.	.	.
COc1ccccc1Nc1nc(N)nc(CN2CCC(Cc3ccccc3)CC2)n1	.	.	178[activator]	165[activator]	162[activator]	.	/	.	.	.	.	.	.
COc1cc2ccccc2cc1C(=O)NC(=S)Nc1cccc(C(=O)O)c1C	.	/	.	.	?	.	/	/	/	/	/	/	/
CC(C)NC(=O)COc1ccc(S(=O)(=O)N(C)Cc2ccccc2)cc1	.	/	.	.	?	.	/	/	/	/	/	/	/
CCCC(=O)OC(C(=O)Nc1cc(C(F)(F)F)ccc1Cl)c1ccccc1 (configuration not stated)	241[activator]	.	.	.	.	.	107	.	.	.	.	.	.
O=C(c1ccncc1)N1N=C(C2CCCCC2)CC1(O)C(F)(F)F (configuration not stated)	.	.	47.3	.	.	.	/	.	.	71.8	.	.	.
N=C1C(c2nc3ccccc3s2)=C(O)CN1CCCO	.	.	.	.	.	.	/	/	/	/	/	/	/
Cc1nn(-c2ccccc2)c2nc(-c3cccs3)cc(C(=O)NN)c12	.	.	.	.	197.7[activator]	82	114.7	.	.	.	.	.	.
COc1ccc(CCNC(=O)COC(=O)c2cc(OC)c(OC)cc2OC)cc1OC	199[activator]	.	173[activator]	174[activator]	172[activator]	.	/	.	.	.	.	.	.
CC1CCN(c2nnc(N3CCC(C)CC3)c3ccccc23)CC1	10.6	.	20.0	17.5	11.7	.	/	.	.	.	.	.	.
CC1(C(=O)N/N=C/c2ccc([N+](=O)[O-])o2)CC1(Br)Br (configuration not stated)	13	.	.	.	.	.	88	.	.	.	.	.	.
CCCCN(C)C(=O)C1CCN(CCCc2ccccc2)CC1	.	.	.	.	170[activator]	291	121	/	/	/	/	/	/
SMILES	RGS16-Gao	GSH fluor	RGS4-Gao reg	RGS8-Gao	RGS7-Gao reg	Avidin fluor	RGS4-Gao HTS	Biotin-avidin	RGS8-Gao confirm	RGS7-Gao single	RGS16-Gao single	RGS4-Gao single	RGS19-Gao single
COC(=O)c1cnn(-c2ccccc2)c1/C=N/NC(=S)Nc1ccc(Cl)cc1	.	/	.	.	?	.	/	/	/	/	/	/	/
Cc1cc(C)c(C(=O)Cn2nc(C)c([N+](=O)[O-])c2C)cc1C	.	.	.	.	.	.	/	/	/	/	/	/	/
Cc1cccc(C(=O)NNC(=O)C2CCCO2)c1 (configuration not stated)	1.0	.	21	12	14	.	/	.	.	137[activator]	.	132[activator]	.
CC(NS(=O)(=O)c1ccc(Cl)cc1)C(=O)NCCC1=CCCCC1 (configuration not stated)	.	.	.	.	.	.	/	/	/	/	/	/	/
CC(C)C(=O)OCc1cn(-c2ccc(Cl)c(Cl)c2)nn1	.	.	.	.	.	.	/	/	/	/	/	/	/
COC(=O)c1ccccc1NC(=O)CN1C(=O)CSC1=O	/	.	/	/	/	/	/	.	.	.	.	.	.
COc1cc(Br)cc(CNc2ccc(F)c([N+](=O)[O-])c2)c1O	.	.	.	.	.	.	/	/	/	/	/	/	/
Cc1nc(N2CCN(c3ccccc3)CC2)[nH]c(=O)c1CCC(C)C	.	.	.	.	?	.	/	/	/	/	/	/	/
Oc1oc(-c2ccc(Br)cc2)nc1C=Nc1ccc(Br)cn1	.	.	.	146[activator]	.	.	134	.	.	.	.	.	.
CCOC(=O)C1(Cc2cccc(F)c2)CCN(C(=O)c2cnc(C)cn2)CC1	.	.	.	.	.	.	/	/	/	/	/	/	/
COc1ccc(NC(=S)NCCc2ccc(F)cc2)c(OC)c1	19.3	.	.	.	.	.	87.9	.	.	.	.	.	.
